Compound activity: PubChem, National Center for Advancing Translational Sciences (NCATS)
CHX counter: counter-screen hit for Shiga toxin inhibitors, cycloheximide; actives 12% (n = 300,000); cell reporter, cycloheximide protein synthesis inhibition counterscreen; max response, %; AID 2314; in the data active = max response mostly above about 13%, no sharp cut-off; inactive = mostly below about 14%; also: read at 38.3 µM for the half of the compounds with a filed dose; 0% is about no effect
Shiga inhibitor: blocks Shiga toxin action in Vero cells | Vero cells, Shiga toxin protein synthesis inhibition reporter | inhibition, % at 38.7 µM | actives 9.2% (n = 290,000) | AID 2315; in the data active = inhibition mostly above about 28%, no sharp cut-off; inactive = mostly below about 43%; also: 0% is about no effect
LmPK inhibitor: inhibitors of Leishmania mexicana pyruvate kinase; Potency, µM (highest dose often 57.5 µM), for inactives: top-dose activity change, negative = inhibition, usual class: inhibitors; Q27686; actives 0.37% (n = 290,000); purified LmPK, Kinase-Glo ATP luminescence, 1 h; AID 1721; also: potency is read from the fitted curve at half-maximal effect; % is scaled to controls: 0 for no effect and ±100 for the full control effect
Target sequence (Q27686 whole entry, looked up): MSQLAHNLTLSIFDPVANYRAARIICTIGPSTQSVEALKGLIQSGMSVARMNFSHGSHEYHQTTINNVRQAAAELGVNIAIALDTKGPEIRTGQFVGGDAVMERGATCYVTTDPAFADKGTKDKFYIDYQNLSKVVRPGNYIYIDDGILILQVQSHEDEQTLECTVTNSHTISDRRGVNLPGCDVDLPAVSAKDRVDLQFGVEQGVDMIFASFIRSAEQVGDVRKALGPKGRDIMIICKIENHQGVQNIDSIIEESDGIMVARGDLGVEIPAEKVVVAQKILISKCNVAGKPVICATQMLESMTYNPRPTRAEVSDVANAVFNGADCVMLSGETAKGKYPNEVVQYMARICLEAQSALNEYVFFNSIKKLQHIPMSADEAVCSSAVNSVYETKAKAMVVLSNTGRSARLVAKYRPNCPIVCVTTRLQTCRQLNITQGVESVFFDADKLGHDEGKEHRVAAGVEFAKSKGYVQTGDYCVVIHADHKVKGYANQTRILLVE
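Purified LmPK (0.1 nM) with 0.5 mM PEP and 0.1 mM ADP in imidazole buffer pH 7.2 with MgCl2/KCl, 1 h at room temperature. ATP formed was read by luciferase luminescence and normalized to no-enzyme and uninhibited controls.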
Giardia FBPA inh: Giardia lamblia aldolase inhibition; actives 0.71% (n = 290,000); Potency, µM (titrated, usually from 59.6 µM), without a hit: top-dose activity, negative = inhibition, actives largely listed as inhibitors; purified Giardia FBPA; A8B2U2; AID 2451; also: potency is read from the fitted curve at half-maximal effect; % is scaled to controls: 0 for no effect and ±100 for the full control effect; nearly all actives have a fitted effect of over 55% in size
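40 nM FBPA preincubated 10 min at RT with compound (up to 57.5 uM final), then substrate plus GAPDH/TPI/NAD/arsenate coupling and diaphorase/resazurin added. Fluorescence read after 20 min at RT, 525/598 nm.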
TbPYK inhibitor: blocks Trypanosoma brucei pyruvate kinase. Potency, µM (series often up to 76.8 µM), without a hit: at the highest dose activity, negative = inhibition, usual class: inhibitors. Q57TT1. TbPYK enzyme, Kinase-Glo Plus ATP luminescence, 45 min. AID 624173. actives 0.12% (n = 410,000); also: potency is read from the fitted curve at half-maximal effect; % is scaled to controls: 0 for no effect and ±100 for the full control effect; nearly all actives have a fitted effect of over 50% in size
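Quantitative HTS: titrated library compounds versus trypanosomal pyruvate kinase in TEA buffer (pH 7.2) containing KCl, MgCl2, BSA and Tween-20. Reactions were initiated with ADP, 130 uM final. Kinase-Glo Plus luminescence was read after 45 min at RT.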
Sm TGR block: blocks Schistosoma mansoni thioredoxin glutathione reductase | AID 485364 | actives 3% (n = 360,000) | Potency, µM (doses to about 114 µM), for the others: at the top dose activity change, negative = inhibition, most hits filed as inhibitors | purified TGR, DTNB reduction, TNB absorbance 405 nm; also: potency is read from the fitted curve at half-maximal effect; % is scaled to controls: 0 for no effect and ±100 for the full control effect; nearly all actives have a fitted effect of over 60% in size
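Kinetic colorimetric format: TGR-catalysed, NADPH-driven DTNB reduction monitored via TNB absorbance. Enzyme dispensed at 20 nM; compound exposure 15 min at room temperature before reaction start.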
* marks the source's active call; other numbers are inactive results; ? = inconclusive; . = no result shown; [ ] = another dose, or the depositor's remark. This excerpt belongs to a sample that is enriched for hits. Unless noted, calls follow the shape of the dose curve; as a rule, active = well fitted curve in the direction sought with a large enough effect; inconclusive = small, poorly fitted or top-dose-only effect, or another doubt; inactive = no such curve, though single readings can be large; an effect the other way counts as inactive or inconclusive.

SMILES | CHX counter | Shiga inhibitor | LmPK inhibitor | Giardia FBPA inh | TbPYK inhibitor | Sm TGR block
COc1cccc(CSc2nc(-c3ccccc3F)nc3c2Cc2c(CO)cnc(C)c2O3)c1 | . | . | . | . | -4% | ?
COc1ccc(S(=O)(=O)NC(=O)C2(C)CCN2C(=O)C(C)(C)c2ccccc2)cc1 (configuration not stated) | . | . | . | . | -19% | .
Cc1ccc2[nH]c(C)c(/C=N/Nc3nc4ccccc4s3)c2c1 | 51* | 39 | 4% | 1% | 4% | -25%
O=C(NNS(=O)(=O)c1ccc(F)cc1F)c1csc(-c2cccnc2)n1 | -5 | -1 | -3% | -5% | -2% | -2%
CSC(=S)N/N=C(\C)c1ccccc1 | 28* | 50* | -2% | 21% | -8% | 9%
O=C(NCc1ccco1)c1ccc2c(c1)C(=O)N(Cc1ccccc1)C2=O | -1 | 3 | 1% | 2% | -3% | -15%
O=C(Nc1ccc(C(=O)OCc2cc(=O)n3c4c(sc3n2)CCCC4)cc1)c1ccc(Cl)cc1 | . | . | . | . | -14% | 5%
O=C(CCCOc1ccccc1)Nc1nc2ccccc2[nH]1 | 34* | 68* | 2% | 0% | 2% | 5%
Cc1cc(C(=O)COC(=O)c2ccc(Br)o2)c(C)n1C | 40* | 58* | -2% | -6% | -7% | 0%
CC(=O)Nc1ccc(-c2ccc(NC(C)=O)cc2)cc1 | 33* | 60* | 0% | 5% | 3% | 0%
Cc1nnc(SCc2ccc(Cl)cc2Cl)[nH]c1=O | 12* | 22 | 5% | -3% | 6% | 3%
COc1ccc(NC(=O)C#Cc2ccccc2)cc1 | 55* | 86* | -8% | -6% | 0% | -35%
Cc1cc(NC(=O)c2ccc3c(c2)C(=O)N(C(C)(C)C)C3=O)no1 | 21* | 34 | 11% | 9% | 4% | 2%
CC1CCN(N=Nc2nc3c([nH]2)c(=O)n(C)c(=O)n3C)CC1 | . | . | . | . | 4% | .
COC(C[C@H](O)CC(=O)[C@H](C)OCc1ccccc1)OC | -4 | -5 | 1% | 7% | -4% | 45µM*
COc1ccc(/C(C#N)=C/c2cccnc2)cc1 | 45* | 71* | -6% | 1% | . | 3%
CCOc1ccc(NC(=O)CSc2nccn2-c2cccc(C)c2C)cc1 | . | . | . | . | -1% | 4%
Cc1cc(C(=O)CSc2nc3ccccc3c(=O)[nH]2)c(C)n1CC1CCCO1 (configuration not stated) | 43* | 143* | 1% | 0% | -7% | 0%
COc1ccccc1C(=O)OCc1cc(=O)n2c(C)csc2n1 | . | . | . | . | 0% | 3%
CCN(CC1CCCO1)C(=O)CCc1nnc(CCc2ccc(OC)cc2)o1 (configuration not stated) | 25* | 48* | -7% | 0% | 13% | 1%
O=S(=O)(NN=C1CCCCCCC1)c1ccccc1 | . | . | . | . | -3% | .
COc1ccc(Cc2nc(-c3ccc(Br)o3)no2)cc1OC | 18* | 52 | 11% | -28% | -12% | ?
CCC(=O)Nc1ccccc1 | -3 | -3 | -12% | 8% | 2% | -22%
COc1ccc(C2C(C(=O)OC(C)C)=C(C)N=c3s/c(=C\c4cccs4)c(=O)n32)cc1 (configuration not stated) | -3 | -1 | 0% | 0% | 2% | -7%
CCOCCc1nnc(NC(=O)C(=O)c2cc(C)n(-c3ccc(C)c(C)c3)c2C)s1 | . | . | . | . | 1% | -16%
SMILES | CHX counter | Shiga inhibitor | LmPK inhibitor | Giardia FBPA inh | TbPYK inhibitor | Sm TGR block
O=C(CSc1nnc(SCc2ccccc2)s1)N/N=C/c1ccc(Cl)cc1Cl | -3 | -8 | 0% | 6% | 2% | -6%
CSc1ccccc1OCc1cc(C(=O)NCc2cccc(C)n2)no1 | 80* | 99* | -10% | 3% | 2% | -2%
O=C(NCc1ccccn1)C1(C(F)(F)F)CC(CCCO)CCCO1 (configuration not stated) | -1 | -7 | . | -4% | . | .
O=C(COc1ccccc1)N1CCCC1 | 12 | -10 | 0% | 2% | -9% | 3%
CC(=O)c1ccc(-n2c(CCC(=O)O)ccc2-c2ccccc2)cc1 | -6 | -3 | -2% | 14% | -8% | 40µM*
O=C(CSC1=Nc2ccccc2C2=NC(CCC(=O)NC3CCCCC3)C(=O)N12)Nc1cccc(C(F)(F)F)c1 (configuration not stated) | . | . | . | . | -7% | 2%
COc1ccc(NC(=O)c2cccc(S(=O)(=O)N3CCCCCC3)c2)cc1 | 7 | 31 | 3% | 15% | 4% | 1%
CCOc1c(Br)cc(CNc2ccc3c(c2)OCCO3)cc1OC | 49* | 97* | 11% | ? | -10% | ?
Nc1ccc2c(c1)OC1(CCCC1)O2 | 48* | 99* | -4% | -9% | -9% | -18%
C(#CC1CCCC1)c1ccc2c(c1)COc1c3ccccc3nn1-2 | 14* | 91* | -4% | 6% | -19% | -2%
COc1ccc(C2=NN(Cc3ccccc3)C3C(=O)NC(=O)C23)cc1 (configuration not stated) | 20* | 40 | -1% | -4% | 1% | .
C/C(=N\OC(=O)c1ccc(F)cc1)c1ccc(F)c(F)c1 | 11 | 15 | -14% | 0% | 0% | 2%
COC(=O)c1sccc1NC(=O)c1ccccc1 | 7 | -19 | -1% | 6% | 3% | 0%
C/C(=N\N=c1/sc2ccccc2n1C)c1ccc(N2CCOCC2)cc1 | 22* | 81 | -9% | -3% | -2% | 5%
O=c1ccnc(S/C=C/c2ccccc2)[nH]1 | 35* | 23 | -20% | 16% | -17% | -6%
Cc1nonc1CN(C)C(=O)c1cc(COc2ccc(F)cc2Cl)on1 | 46* | 58* | -1% | . | 1% | 0%
CC(=O)c1ccc(OCc2cc(C(=O)N(C)C(C)c3nccs3)no2)cc1 (configuration not stated) | 30* | 35* | -5% | -6% | 5% | -11%
CN(C)c1ccc(C(c2nnnn2C(C)(C)C)N2CCN(C(=O)c3ccco3)CC2)cc1 (configuration not stated) | -6 | 1 | -6% | 0% | -27% | 16µM*
COc1ccc(NC(=O)CSc2oc(-c3ccc(F)cc3)nc2S(=O)(=O)c2ccc(C)cc2)c(OC)c1 | . | . | . | . | 7% | 45µM*
CCOC(=O)Nc1ccc2c(c1)C(=NNC(=S)NC)c1ccccc1-2 | . | . | . | . | 3% | .
CC1CCCCN1C(=O)CSc1nc(-c2ccccc2)cn1N (configuration not stated) | 25* | 46* | 3% | 1% | 2% | 1%
